Experiments:
[1] = system: Human papillomavirus type 1a protein E7 (residues 44-93); test: HPV1a E7 fragment binders on microarrays, primary screen, biochemical, small-molecule microarray, residues 44-93, 635 nm fluorescence (AID 1108); details: small-molecule microarray binding, fluorescence 635 nm; higher = more signal;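 also: E7 fragment applied at 1 µg/mL in TBST for 1 h at 4 C; score combines spot fluorescence with its signal to noise ratio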
[2] = modulators of HCV replicon luciferase signal, primary screen, HCV replication inhibitor project, Huh7 cells, luciferase reporter (AID 1109); details: 48 h, higher = more signal;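 also: huh7 hepatoma cells harbouring a luciferase neomycin HCV replicon reporter; luciferase luminescence as measure of HCV replicon replication; test concentration not given here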
[3] = target: Left-right determination factor 2 (Homo sapiens) (UniProt O00292); test: LEFTY2 binders on small-molecule microarrays, primary screen, biochemical, small-molecule microarray, 635 nm fluorescence scan (AID 1110); details: LEFTY2 binding, higher = more signal
[4] = target: Calmodulin-1 (Homo sapiens) (UniProt P0DP23); test: CALM1 binders on microarrays, EGTA buffer, profiling panel, biochemical, small-molecule microarray, Cy5-labelled CALM1 (AID 1111); details: Cy5-CALM1 binding fluorescence, higher = more signal;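 also: labelled calmodulin applied in Tris saline Tween buffer holding calcium plus EGTA and DTT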
[5] = target: Calmodulin-1 (Homo sapiens) (UniProt P0DP23); test: calcium-bound CALM1 binders on microarrays, profiling panel, artefact control for SMM control-protein annotation, biochemical, small-molecule microarray, Cy5-labelled CALM1, plus calcium (AID 1112); details: Cy5-CALM1 binding fluorescence, higher = more signal;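 also: score merges spot fluorescence with signal to noise from triplicate slides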
[6] = small-molecule microarray binders of probe aWnt5a, primary screen, biochemical, biotinylated probe, 635/667 nm fluorescence (AID 1113); details: higher = more signal;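 also: score merges 667 nm fluorescence intensity with signal-to-noise per printed feature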
[7] = small-molecule microarray binders of probe aShh, primary screen, biochemical, biotinylated probe, 635/667 nm fluorescence (AID 1114); details: higher = more signal;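 also: probe is biotin-labelled aShh protein from a stem cell growth factor screen; measures binding of labelled protein to compounds printed on the slide; score merges feature fluorescence at 667 nm with signal-to-noise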
[8] = small-molecule microarray binders of probe aNog, primary screen, biochemical, biotinylated probe, 635/667 nm fluorescence (AID 1115); details: higher = more signal;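 also: probe is biotinylated aNog protein used at 0.15 µg/mL for 1 h at 4 C; z-score combines 667 nm fluorescence of each spot with its signal to noise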
[9] = target: Torsin-1A-interacting protein 1 (Homo sapiens) (UniProt Q5JTV8); test: LAP1 binders from COS7 cell lysate, primary screen, small-molecule microarray, 635/667 nm fluorescence (AID 1116); details: COS7-hLAP1 lysate binding, 635 nm fluorescence, higher = more signal
[10] = target: Alpha-bungarotoxin (Bungarus multicinctus) (UniProt P60615); test: alpha-bungarotoxin binders on microarray, profiling panel, artefact control for SMM control protein annotation, biochemical, small-molecule microarray, Alexa647 label, 635/667 nm fluorescence (AID 1117); details: alpha-BTX-A647 binding fluorescence, higher = more signal
Sequence of Alpha-bungarotoxin (Bungarus multicinctus) (P60615 whole entry, looked up): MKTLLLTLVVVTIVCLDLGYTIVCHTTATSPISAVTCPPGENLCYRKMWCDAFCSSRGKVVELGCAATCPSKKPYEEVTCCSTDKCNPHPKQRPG

Sequence of Torsin-1A-interacting protein 1 (Homo sapiens) (Q5JTV8 whole entry, looked up): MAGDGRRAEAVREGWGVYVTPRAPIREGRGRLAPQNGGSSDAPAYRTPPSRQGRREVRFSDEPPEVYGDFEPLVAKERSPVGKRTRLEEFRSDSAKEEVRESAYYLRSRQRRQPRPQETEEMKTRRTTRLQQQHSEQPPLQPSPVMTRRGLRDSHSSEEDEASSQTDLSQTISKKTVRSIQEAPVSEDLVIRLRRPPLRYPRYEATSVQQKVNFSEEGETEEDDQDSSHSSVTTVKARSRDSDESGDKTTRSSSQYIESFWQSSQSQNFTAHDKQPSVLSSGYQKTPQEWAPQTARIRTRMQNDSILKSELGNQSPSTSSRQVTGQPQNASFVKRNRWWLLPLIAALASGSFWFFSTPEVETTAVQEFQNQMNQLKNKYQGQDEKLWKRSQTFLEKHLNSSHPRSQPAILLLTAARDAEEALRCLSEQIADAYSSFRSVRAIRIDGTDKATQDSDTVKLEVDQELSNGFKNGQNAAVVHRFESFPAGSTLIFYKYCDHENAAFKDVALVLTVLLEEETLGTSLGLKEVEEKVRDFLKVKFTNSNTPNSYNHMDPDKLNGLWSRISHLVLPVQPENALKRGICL
Sequence of Left-right determination factor 2 (Homo sapiens) (O00292 whole entry, looked up): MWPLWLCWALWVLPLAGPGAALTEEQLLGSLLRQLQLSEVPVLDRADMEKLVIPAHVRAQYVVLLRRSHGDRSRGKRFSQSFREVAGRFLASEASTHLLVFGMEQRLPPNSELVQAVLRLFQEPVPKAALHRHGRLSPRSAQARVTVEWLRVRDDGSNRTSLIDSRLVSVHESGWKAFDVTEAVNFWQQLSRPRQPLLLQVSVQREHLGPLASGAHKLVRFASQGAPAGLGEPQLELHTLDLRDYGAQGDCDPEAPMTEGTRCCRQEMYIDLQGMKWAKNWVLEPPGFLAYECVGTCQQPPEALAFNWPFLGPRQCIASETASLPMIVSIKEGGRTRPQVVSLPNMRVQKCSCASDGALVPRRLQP

Compound | composite z-score [1] | z-score [2] | composite z-score [3] | composite z-score [4] | composite z-score [5] | composite z-score [6] | composite z-score [7] | composite z-score [8] | composite z-score [9] | composite z-score [10]
C=C(CCCC)/C(=C/C[C@H](OC(C)=O)c1ccc(CO)o1)c1cnc2ccccc2c1 | 1.39 | -1.54 | 0.487 | 0.229 | -0.693 | -0.0478 | 0.292 | -0.28 | -0.092 | 1.73
Cc1ccccc1C(O)C1C=CC2C(=O)N(C)C(=O)C2N1Nc1ccccc1 (stereo not given) | 0.633 | -0.712 | 0.103 | 2.3 | 1.06 | 0.111 | -0.0289 | 1.07 | 1.91 | 1.08
CCOC(=O)C[C@H]1[C@H](OC(=O)Cc2ccc3c(c2)OCO3)[C@@H](NC(=O)c2ccc(-c3ccccc3)cc2)c2cc(OCCCO)ccc2N1C(=O)c1ccccc1 | 1.06 | -1.25 | 0.525 | 0.326 | -0.0305 | -0.113 | 0.0483 | -0.287 | 0.42 | 0.815
Cc1ccc([C@H]2C(C(=O)O)=C[C@@H](C)N2S(=O)(=O)c2ccc(C)cc2)cc1 | 0.801 | 0.537 | -0.942 | 1 | 0.0248 | -0.0478 | 0.0062 | -0.0827 | 0.917 | 1.57
C=CCC(OC(C)=O)[C@@H]1[C@@H](N(Cc2cccc3ccccc23)C(=O)c2ccc(C)cc2)c2cc(OCCCO)ccc2N1C(=O)Cc1ccc(OC)cc1 (stereo not given in full) | 0.332 | -0.22 | -0.248 | 0.327 | -0.0943 | -0.124 | 0.0278 | -0.198 | 0.0873 | 0.215
CCC[C@@H]1C=C(C(=O)O)[C@H](c2ccc(C)cc2)N1S(=O)(=O)c1ccc(C)cc1 | 1.36 | 0.641 | -0.442 | 0.665 | 0.0233 | -0.0819 | 0.0815 | 0.582 | 0.959 | 1.45
CO[C@H]1O[C@H](CO)[C@@H](OC(=O)Nc2ccc3c(c2)OCO3)[C@H](OC(=O)Nc2ccccc2)[C@H]1OC(=O)Nc1ccccc1 | 1.5 | -3.44 | 0.0544 | 1.36 | -0.905 | -0.0519 | 0.275 | 0.909 | 1.47 | 1.74
